VACV E9 pol inh = inhibitors of vaccinia virus processive DNA synthesis (E9 polymerase) | in vitro processive DNA synthesis, absorbance read-out; hits give low values | normalized absorbance, % (no concentration beside the values) | 46,000 compounds, 0.94% hits | AID 493162; in the data active = normalized absorbance mostly below about 85%, no sharp cut-off; inactive = mostly above about 86%
* marks the source's active call; other numbers are inactive results. This is one part of a sample in which hits are shown more often than they occur.

SMILES	VACV E9 pol inh
COc1cc2c(cc1OC)C(c1ccccc1)CC(=O)N2 (centres undefined)	85.0
Cc1c(CC(=O)O)c(=O)oc2c(C)c3occ(C(C)(C)C)c3cc12	97.9
O=C1NC(=S)N/C1=C\c1ccco1	100.4
CCc1ccc(/C=C2\Sc3ccccc3N(CC(=O)O)C2=O)cc1	66.5*
OCC(O)Cn1c2ccc(Br)cc2c2cc(Br)ccc21 (centres undefined)	64.7*
CC(/C=C1\SC(N(C)c2ccc(O)cc2)=NC1=O)=C\c1ccccc1	99.2
O=C(O)CCCC(=O)Nc1nc2ccccc2[nH]1	96.8
O=C(COC(=O)c1ccc(Oc2ccccc2)cc1)NCc1ccccc1	97.9
CCCCc1c(-c2ccccc2)nc(N)c(C#N)c1-c1ccc(O)c(OC)c1	95.0
Cc1cc(C)nc(NC(N)=NCc2ccccc2)n1	97.7
Cc1cccc(N2CCN(CCNC(=O)CCn3c(=O)c4cccn4c4cccnc43)CC2)c1C	98.8
CCOc1cc(/C=C2\SC(=S)NC2=O)cc(Cl)c1OC(=O)c1ccc(OC)cc1	100.1
CNC(=O)c1cn(C)c2ccccc12	107.2
c1ccc(-c2nsc(NC3Cc4ccccc4C3)n2)cc1	99.5
O=S(=O)(NCCNC/C=C/c1ccc(Br)cc1)c1cccc2cnccc12	89.1*
COC(=O)c1c2c(n3ccccc13)C(=O)c1ccccc1C2=O	61.8*
Cc1ccc(S(=O)(=O)N2CCCCC2)cc1-n1c(C)ccc1C	99.6
Cc1cc(C)c2c(=O)[nH]n(C3CCCC3)c2n1	100.4
[O-][n+]1ccccc1Sc1nnc(Cc2ccccc2)c2ccccc12	74.8
Cn1nnnc1SCC1=C(C(=O)O)N2C(=O)C(NC(=O)C(O)c3ccccc3)C2SC1 (centres undefined)	64.0*
CNC1c2c(ccc3ccccc23)OCC1CO (centres undefined)	93.8
CCOC(=O)c1cc(-c2ccnn2C(=O)c2ccccc2)on1	95.9
CC1CN(C(=O)NC23CC4CC(CC(C4)C2)C3)c2cc(Cl)ccc2O1 (centres undefined)	102.3
Cc1csc2c(N3CC(C)OC(C)C3)ncnc12 (centres undefined)	100.4
CC(=O)Nc1ccc(C(=O)OCC(=O)Nc2cccc(C(F)(F)F)c2)cc1	105.7
SMILES	VACV E9 pol inh
Cc1csc2sc(COC(=O)Nc3ccccc3)c(C)c12	99.4
Nc1ccc2nc(CCC(=O)O)[nH]c2c1	101.2
CC1=CC(C)(C)N=C(Nc2nc(C)c3cc(C)cc(C)c3n2)N1	50.1*
CC1CCCCN1c1nc(-c2ccccc2O)nc2ccccc12 (centres undefined)	100.3
O=C(SC1=NCCc2ccccc21)c1ccccc1	96.7
Cc1ccc(NC(=O)c2cccc(OC(=S)NCc3ccccc3)c2)cc1	95.2
O=C(O)C1Nc2ccccc2C2C=CCC12 (centres undefined)	9.8*
O=C(Cc1c(F)cccc1Cl)NC(=O)Nc1ccc(F)c(Cl)c1	110.5
O=C(CCC(=O)n1ncc2ccccc21)NC1CCCCC1	96.4
COc1ccc2cc3cc(C(=O)NC4CCCC(C)C4C)oc3nc2c1 (centres undefined)	101.2
CC(C)(C)C(=O)CSc1nncc2ccccc12	105.0
COC(=O)C1OC2(CCCC2)OC1C(=O)OC (centres undefined)	100.6
O=C1C(=Cc2c[nH]c3ccccc23)C(=O)c2ccccc21	95.6
Nc1ccc(-c2cnc(-c3ccc(N)cc3)nc2)cc1	99.6
COC(=O)c1cc(C(=O)C2CCCCC2)c[nH]1	116.3
Cc1ccc(N2CCCC2=O)cc1	112.1
CCn1c2ccccc2c2cc(C=Nc3ccc(C)cc3O)ccc21	90.7
CCCC1CCC(c2ccc(C(=O)CCN(C)C)cc2)CC1 (centres undefined)	92.6
O=C(CC1CCCCC1)Nc1ccncc1	107.5
COc1ccc(Nc2cc(C(=O)NCCc3ccccc3)c3ccccc3n2)cc1	98.8
O=C1CSc2cc(S(=O)(=O)NN3CCOCC3)ccc2N1	95.3
O=C1c2ccccc2NC(c2cccc(O)c2)N1O (centres undefined)	95.9
Cc1ccc2c(c1)c(C)c(C)n2CC(O)CN1CCCCC1 (centres undefined)	104.6
CCC(CC)NC(=O)C1C(=O)N(C)C2(C)CC1c1ccccc1O2 (centres undefined)	114.2
O=C1c2ccccc2C(=O)N1c1nccs1	100.1
SMILES	VACV E9 pol inh
N#CC1=C(N)C2=C(N3CCOCC3)CCCC2C1(C#N)C#N (centres undefined)	93.8
Cc1cc(C)n(C(=O)NC2CCCCC2)n1	106.5
CC(C)(C)c1cc(/C=C2\SC(=S)NC2=O)cc(C(C)(C)C)c1O	97.5
CC(=O)Oc1ccc2oc(-c3ccccc3)c(C(=O)O)c2c1	99.8
CCN(CC)CC(=O)OCC1C(C)C=C(C)CC1C (centres undefined)	99.9
Cc1nc2ccccn2c1-c1ccnc(=S)[nH]1	97.6
Cc1ccc(/C=C2/SC(=O)NC2=S)o1	74.6*
CCN(C(=O)NC1(C(F)(F)F)Oc2ccccc2O1)C1CCCCC1	86.7
N[C@@H](CC1CCCCC1)C(=O)O	99.3
CCN(C(=O)c1oc2ccccc2c1C)c1ccccc1	99.7
NNc1nc2cc3c(cc2s1)OCCO3	51.5*
Nc1ccc(-c2ccc(N)cc2)cc1	72.4*
Cc1ccc(C)n1C(CC(=O)O)C1CCCCC1 (centres undefined)	70.3*
CC[C@@]1(O)C[C@H](O[C@H]2C[C@H](N(C)C)[C@H](O)[C@H](C)O2)c2c(cc3c(c2O)C(=O)c2c(O)cccc2C3=O)[C@H]1C(=O)OC	8.9*
O=C1NC(=S)N(c2ccccc2)C(=O)/C1=C/C=C/c1ccco1	52.9*
O=C(NO)c1cccc2c1-c1ccccc1/C2=N/O	72.7
CC[C@@]1(O)C[C@H](OC2CC(N(C)C)C(OC3CC(O)C(OC4CCC(=O)C(C)O4)C(C)O3)C(C)O2)c2c(cc3c(c2O)C(=O)c2c(O)cccc2C3=O)[C@H]1C(=O)OC (some centres undefined)	37.6*
C[n+]1cc2c3c(ccc2c2ccc4cc5c(cc4c21)OCO5)OCO3	93.4
Cc1ccc(CCNC(=O)c2cc3c(=O)[nH]c4ccc(C)cc4c3s2)cc1	102.8
O=C(O)CCCC(=O)Nc1ccc(-c2nc3ccccc3[nH]2)cc1	60.0*
Cc1csc2sc(C=NCc3cccs3)c(C)c12	62.7*
COc1ccc(Cl)cc1C(=O)Nc1nnc(-c2ccc(F)cc2)s1	100.1
CC[N+](CC)=c1ccc2ccc(O)cc2o1	100.6
Cc1cc(C)c(-c2csc(N)n2)c(C)c1	92.8
Cc1nc2sccn2c(=O)c1S(=O)(=O)Nc1ccc2c(c1)OCCO2	108.0
COc1ccc(-c2cc(-c3ccccc3O)nc(NC(N)=S)n2)cc1	101.0
O=C(O)C1C2CC=CC2c2cc(Cl)cc3c2N1CC1CC=CC31 (centres undefined)	100.0
O=S(c1cccc(C(F)(F)F)c1)c1ccc2nnc(Cl)n2n1 (centres undefined)	88.2
COc1cc(C(=O)Nc2sccc2C#N)cc(OC)c1OC	100.0
N=C1/C(=C\c2coc3ccccc3c2=O)C(=O)N=C2SC=NN12	45.6*

Screening results deposited in PubChem by ICCB-Longwood Screening Facility, Harvard Medical School.
